# Data: PubChem BioAssay AID1159580 (chemical genetic matrix, 2015)
# Among all 5,500 compounds or so, about 2,000 (36%) were called active. Inconclusive results (about 18%) are left out. Some of the results follow. Unmarked numbers belong to inactive results. No stated cut-off is given here; in the data, active means normalized growth mostly below about 0.91 (no sharp cut-off); inconclusive means no clear call, values can overlap the other calls; inactive means mostly above about 0.92.
# Assay: chemical genetic growth profiling, strain panel (AID 1159580);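 further: tested at 20 µM; growth read once vehicle control cultures reached saturation at 30 °C; 1 = growth at the plate median or of vehicle wells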
# Settings: growth OD
# [1] = S. cerevisiae deletion strains, locus YAL040C, strain CLN3, stronger effect = lower value
# [2] = S. cerevisiae deletion strains, locus YCL061C, strain MRC1 (second series), stronger effect = lower value
# [3] = S. cerevisiae deletion strains, locus YDR150W, strain NUM1, stronger effect = lower value
# [4] = S. cerevisiae deletion strains, locus YDR363W, strain ESC2, stronger effect = lower value
# [5] = S. cerevisiae deletion strains, locus YER002W, strain NOP16, stronger effect = lower value
# [6] = S. cerevisiae deletion strains, locus YMR263W, strain SAP30, stronger effect = lower value
# [7] = S. cerevisiae deletion strains, locus YNL175C, strain NOP13, stronger effect = lower value
# [8] = S. cerevisiae deletion strains, locus YNL197C, strain WHI3, stronger effect = lower value
# [9] = S. cerevisiae deletion strains, locus YNL224C, strain SQS1, stronger effect = lower value
# [10] = S. cerevisiae deletion strains, locus YNL322C, strain KRE1, stronger effect = lower value
# [11] = S. cerevisiae deletion strains, locus YOR083W, strain WHI5 (second series), stronger effect = lower value
# [12] = S. cerevisiae deletion strains, locus YPL241C, strain CIN2, stronger effect = lower value
# [13] = S. cerevisiae deletion strains, locus YGR078C, strain PAC10, stronger effect = lower value
# [14] = S. cerevisiae deletion strains, locus YPL055C, strain LGE1, stronger effect = lower value
# [15] = S. cerevisiae deletion strains, locus YHR030C, strain SLT2, stronger effect = lower value
smiles,measurement,setting,value
CCCc1c(OCCCOc2ccc(OCC(=O)O)cc2)ccc(C(C)=O)c1O,normalized growth,[1],0.942
same,normalized growth,[2],0.999
same,normalized growth,[3],0.997
same,normalized growth,[4],1.01
same,normalized growth,[5],1.04
same,normalized growth,[6],1.01
same,normalized growth,[7],0.98
same,normalized growth,[8],0.987
same,normalized growth,[9],0.963
same,normalized growth,[10],1.01
same,normalized growth,[11],0.914
same,normalized growth,[12],1
O=C(OCCN1CCCCC1)c1c[nH]c2ccccc12,normalized growth,[1],1
same,normalized growth,[2],1.01
same,normalized growth,[4],0.997
same,normalized growth,[5],1.02
same,normalized growth,[13],1.02
same,normalized growth,"S. cerevisiae deletion strains, locus YGR229C, strain SMI1, stronger effect = lower value",0.999
same,normalized growth,[6],0.999
same,normalized growth,"S. cerevisiae deletion strains, locus YMR307W, strain GAS1, stronger effect = lower value",1.01
same,normalized growth,"S. cerevisiae deletion strains, locus YNL128W, strain TEP1, stronger effect = lower value",1.01
same,normalized growth,[7],1.01
same,normalized growth,[8],1
same,normalized growth,[9],0.994
same,normalized growth,[11],1
same,normalized growth,[14],0.997
CCCCOc1ccc(C(=O)CCC(=O)O)cc1,normalized growth,"S. cerevisiae deletion strains, locus YAL013W, strain DEP1, stronger effect = lower value",0.977
same,normalized growth,"S. cerevisiae deletion strains, locus YBR229C, strain ROT2, stronger effect = lower value",0.915 (active)
same,normalized growth,"S. cerevisiae deletion strains, locus YCL061C, strain MRC1, stronger effect = lower value",0.936
same,normalized growth,"S. cerevisiae deletion strains, locus YDL101C, strain DUN1, stronger effect = lower value",0.886 (active)
same,normalized growth,"S. cerevisiae deletion strains, locus YDL134C, strain PPH21, stronger effect = lower value",1.04
same,normalized growth,[3],0.934
same,normalized growth,"S. cerevisiae deletion strains, locus YEL061C, strain CIN8, stronger effect = lower value",1
same,normalized growth,[13],0.939
same,normalized growth,[15],0.997
same,normalized growth,"S. cerevisiae deletion strains, locus YHR087W, strain rtc3, stronger effect = lower value",0.982
same,normalized growth,"S. cerevisiae deletion strains, locus YJR043C, strain POL32, stronger effect = lower value",0.879 (active)
same,normalized growth,"S. cerevisiae deletion strains, locus YJR075W, strain HOC1, stronger effect = lower value",0.931
same,normalized growth,"S. cerevisiae deletion strains, locus YKL190W, strain CNB1, stronger effect = lower value",1.02
same,normalized growth,"S. cerevisiae deletion strains, locus YLR039C, strain RIC1, stronger effect = lower value",0.945
same,normalized growth,"S. cerevisiae deletion strains, locus YLR058C, strain SHM2 (second series), stronger effect = lower value",1.01
same,normalized growth,"S. cerevisiae deletion strains, locus YLR085C, strain ARP6, stronger effect = lower value",0.985
same,normalized growth,"S. cerevisiae deletion strains, locus YLR262C, strain YPT6, stronger effect = lower value",0.946
same,normalized growth,"S. cerevisiae deletion strains, locus YML094W, strain GIM5, stronger effect = lower value",1.01
same,normalized growth,"S. cerevisiae deletion strains, locus YMR219W, strain ESC1, stronger effect = lower value",0.983
same,normalized growth,[6],0.969
same,normalized growth,"S. cerevisiae deletion strains, locus YNL153C, strain GIM3, stronger effect = lower value",0.904 (active)
same,normalized growth,"S. cerevisiae deletion strains, locus YNL298W, strain CLA4 (second series), stronger effect = lower value",1.01
same,normalized growth,[10],1.01
same,normalized growth,"S. cerevisiae deletion strains, locus YNR030W, strain Alg12, stronger effect = lower value",0.982
same,normalized growth,"S. cerevisiae deletion strains, locus YOL006C, strain TOP1, stronger effect = lower value",1.05
same,normalized growth,[14],0.909
same,normalized growth,[12],1.01
same,normalized growth,"S. cerevisiae deletion strains, locus YPR135W, strain CTF4, stronger effect = lower value",1.03
same,normalized growth,"S. cerevisiae strains, strain wild type, stronger effect = lower value",1.03
O=C(CCN1CCCCC1)c1ccc(-c2ccccc2)cc1,normalized growth,"S. cerevisiae deletion strains, locus YAR019C, strain CDC15, stronger effect = lower value",0.97
same,normalized growth,"S. cerevisiae deletion strains, locus YBL105C, strain PKC1, stronger effect = lower value",0.975
same,normalized growth,"S. cerevisiae deletion strains, locus YBR135W, strain CKS1, stronger effect = lower value",0.984
same,normalized growth,"S. cerevisiae deletion strains, locus YBR136W, strain MEC1, stronger effect = lower value",0.981
same,normalized growth,"S. cerevisiae deletion strains, locus YBR160W, strain CDC28, stronger effect = lower value",0.987
same,normalized growth,"S. cerevisiae deletion strains, locus YDL017W, strain CDC7, stronger effect = lower value",0.982
same,normalized growth,"S. cerevisiae deletion strains, locus YDL028C, strain MPS1, stronger effect = lower value",0.984
same,normalized growth,"S. cerevisiae deletion strains, locus YDL108W, strain KIN28, stronger effect = lower value",0.979
same,normalized growth,"S. cerevisiae deletion strains, locus YDL132W, strain cdc53, stronger effect = lower value",0.977
same,normalized growth,"S. cerevisiae deletion strains, locus YDL214C, strain PRR2, stronger effect = lower value",0.909
same,normalized growth,"S. cerevisiae deletion strains, locus YDR052C, strain DBF4, stronger effect = lower value",0.977
same,normalized growth,"S. cerevisiae deletion strains, locus YDR054C, strain cdc34, stronger effect = lower value",0.966
same,normalized growth,"S. cerevisiae deletion strains, locus YDR226W, strain ADK1, stronger effect = lower value",0.983
same,normalized growth,"S. cerevisiae deletion strains, locus YDR477W, strain SNF1, stronger effect = lower value",0.785
same,normalized growth,"S. cerevisiae deletion strains, locus YER123W, strain YCK3, stronger effect = lower value",0.892
same,normalized growth,"S. cerevisiae deletion strains, locus YER133W, strain GLC7, stronger effect = lower value",0.961
same,normalized growth,"S. cerevisiae deletion strains, locus YFL009W, strain cdc4, stronger effect = lower value",0.98
same,normalized growth,"S. cerevisiae deletion strains, locus YFL029C, strain CAK1, stronger effect = lower value",0.978
same,normalized growth,"S. cerevisiae deletion strains, locus YFR003C, strain YPI1, stronger effect = lower value",0.979
same,normalized growth,"S. cerevisiae deletion strains, locus YFR019W, strain FAB1, stronger effect = lower value",0.961
same,normalized growth,"S. cerevisiae deletion strains, locus YFR028C, strain CDC14, stronger effect = lower value",0.976
same,normalized growth,"S. cerevisiae deletion strains, locus YGR040W, strain KSS1, stronger effect = lower value",0.839
same,normalized growth,"S. cerevisiae deletion strains, locus YGR052W, strain FMP48, stronger effect = lower value",0.625
same,normalized growth,"S. cerevisiae deletion strains, locus YGR092W, strain DBF2, stronger effect = lower value",0.193 (active)
same,normalized growth,[15],0.567 (active)
same,normalized growth,"S. cerevisiae deletion strains, locus YHR079C, strain IRE1, stronger effect = lower value",0.691
same,normalized growth,"S. cerevisiae deletion strains, locus YHR082C, strain KSP1, stronger effect = lower value",0.811
same,normalized growth,"S. cerevisiae deletion strains, locus YHR205W, strain SCH9, stronger effect = lower value",0.471 (active)
same,normalized growth,"S. cerevisiae deletion strains, locus YIL147C, strain SLN1, stronger effect = lower value",0.977
same,normalized growth,"S. cerevisiae deletion strains, locus YJL095W, strain BCK1, stronger effect = lower value",0.689
same,normalized growth,"S. cerevisiae deletion strains, locus YJL128C, strain PBS2, stronger effect = lower value",0.866
same,normalized growth,"S. cerevisiae deletion strains, locus YJL157C, strain FAR1, stronger effect = lower value",0.925
same,normalized growth,"S. cerevisiae deletion strains, locus YJR016C, strain ILV3, stronger effect = lower value",0.98
same,normalized growth,"S. cerevisiae deletion strains, locus YJR066W, strain TOR1 (second series), stronger effect = lower value",0.898
same,normalized growth,"S. cerevisiae deletion strains, locus YJR066W, strain TOR1, stronger effect = lower value",0.733
same,normalized growth,"S. cerevisiae deletion strains, locus YKL048C, strain ELM1, stronger effect = lower value",0.699 (active)
same,normalized growth,"S. cerevisiae deletion strains, locus YKL067W, strain YNK1, stronger effect = lower value",0.93
same,normalized growth,"S. cerevisiae deletion strains, locus YKL101W, strain HSL1, stronger effect = lower value",0.454 (active)
same,normalized growth,"S. cerevisiae deletion strains, locus YKL193C, strain SDS22, stronger effect = lower value",0.976
same,normalized growth,"S. cerevisiae deletion strains, locus YLR113W, strain HOG1, stronger effect = lower value",0.642 (active)
same,normalized growth,"S. cerevisiae deletion strains, locus YLR133W, strain CKI1, stronger effect = lower value",0.908
same,normalized growth,"S. cerevisiae deletion strains, locus YLR403W, strain SFP1, stronger effect = lower value",0.755
same,normalized growth,"S. cerevisiae deletion strains, locus YML070W, strain DAK1, stronger effect = lower value",0.909
same,normalized growth,"S. cerevisiae deletion strains, locus YMR001C, strain CDC5, stronger effect = lower value",0.972
same,normalized growth,"S. cerevisiae deletion strains, locus YMR205C, strain PFK2 (second series), stronger effect = lower value",0.941
same,normalized growth,"S. cerevisiae deletion strains, locus YMR277W, strain FCP1, stronger effect = lower value",0.974
same,normalized growth,"S. cerevisiae deletion strains, locus YNL006W, strain LST8, stronger effect = lower value",0.983
same,normalized growth,"S. cerevisiae deletion strains, locus YNL020C, strain ARK1, stronger effect = lower value",0.822
same,normalized growth,"S. cerevisiae deletion strains, locus YNL161W, strain CBK1, stronger effect = lower value",0.991
same,normalized growth,"S. cerevisiae deletion strains, locus YNL207W, strain RIO2, stronger effect = lower value",0.971
same,normalized growth,"S. cerevisiae deletion strains, locus YNL222W, strain SSU72, stronger effect = lower value",0.977
same,normalized growth,"S. cerevisiae deletion strains, locus YNL307C, strain MCK1 (second series), stronger effect = lower value",0.246 (active)
same,normalized growth,"S. cerevisiae deletion strains, locus YOL078W, strain AVO1, stronger effect = lower value",0.98
same,normalized growth,"S. cerevisiae deletion strains, locus YOL136C, strain PFK27, stronger effect = lower value",0.896
same,normalized growth,"S. cerevisiae deletion strains, locus YOR061W, strain CKA2, stronger effect = lower value",0.805
same,normalized growth,"S. cerevisiae deletion strains, locus YOR119C, strain RIO1, stronger effect = lower value",0.757
same,normalized growth,"S. cerevisiae deletion strains, locus YOR231W, strain MKK1, stronger effect = lower value",0.782
same,normalized growth,"S. cerevisiae deletion strains, locus YOR329C, strain SCD5, stronger effect = lower value",0.976
same,normalized growth,"S. cerevisiae deletion strains, locus YPL031C, strain PHO85, stronger effect = lower value",0.79
same,normalized growth,"S. cerevisiae deletion strains, locus YPL153C, strain RAD53, stronger effect = lower value",0.872
same,normalized growth,"S. cerevisiae deletion strains, locus YPL204W, strain HRR25, stronger effect = lower value",0.889
same,normalized growth,"S. cerevisiae deletion strains, locus YPL209C, strain IPL1, stronger effect = lower value",0.981
same,normalized growth,"S. cerevisiae deletion strains, locus YPL256C, strain CLN2, stronger effect = lower value",0.684 (active)
same,normalized growth,"S. cerevisiae deletion strains, locus YPR025C, strain CCL1, stronger effect = lower value",0.982
same,normalized growth,"S. cerevisiae deletion strains, locus YPR106W, strain ISR1, stronger effect = lower value",0.989
same,normalized growth,"S. cerevisiae deletion strains, locus YPR111W, strain DBF20, stronger effect = lower value",0.97
same,normalized growth,"S. cerevisiae deletion strains, strain NNK1, stronger effect = lower value",0.966
same,normalized growth,"S. cerevisiae deletion strains, strain TSCII, stronger effect = lower value",0.97
